Compound activity (PubChem BioAssay)
Shown are actives, neighbours in structure and some others; about 19% of the full set was active somewhere.
TDP1 cell CPT: DT40-hTDP1 cell growth loss with CPT; chicken DT40 Tdp1-/-;hTDP1 cells + 20 nM CPT, ATP luminescence, 48 h; Potency, µM (highest dose often 46.2 µM), inactives show top-dose activity change, negative = growth inhibition, hits mostly inhibitors; 420,000 compounds, 12% hits; AID 686979; also: potency is read from the fitted curve at half-maximal effect; nearly all actives have a fitted effect of over 55% in size
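Chicken DT40 Tdp1-/- cells complemented with human TDP1, 400 cells/well, exposed to compounds plus 20 nM camptothecin for at least 48 h at 37 C; viability read as ATP content by CellTiter-Glo luminescence.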
HT1080NT lethal: kills 2HG-producing HT-1080-NT fibrosarcoma cells; HT-1080-NT fibrosarcoma viability, CellTiter-Glo ATP luminescence, 48 h; Potency, µM (titrated, usually from 46.1 µM), without a hit: at the highest dose activity, negative = less viability, most hits filed as cytotoxic; 360,000 compounds, 1.6% hits; AID 686970;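 also: NT is the 2HG producing partner of a matched IDH1 knockdown line; potency is read from the fitted curve at half-maximal effect; 0% = DMSO-treated cells and -100% = media-only wells without cells; nearly all actives have a fitted effect of over 55% in size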
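Toxicity toward the 2HG-producing NT line was scored as %Activity, normalised to DMSO and no-cell wells, from CellTiter-Glo luminescence after 48 hours' treatment.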
IL1B secr inh: inflammasome signaling inhibition, IL-1 beta readout; THP-1 LPS/ATP IL-1B secretion, AlphaLISA, 16 h; stronger effect = lower value; activity change, % at 57.5 µM; 360,000 compounds, 4.7% hits; in the data active = activity change below about -50%; inconclusive = mostly about -30% to -49%
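Secreted IL-1B measured by AlphaLISA bead assay after 16 h compound exposure of THP-1 cells; compounds (final up to 57.5 uM) added 1 h before LPS (250 ng/mL) and ATP (1.25 mM) stimulation; lower signal means less secretion.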
TDP1 cell noCPT: qHTS for Inhibitors of human tyrosyl-DNA phosphodiesterase 1 (TDP1): qHTS in cells in absence of CPT; DT40 Tdp1-/- hTDP1 cells, no CPT, ATP luminescence, 48 h; Potency, µM (doses to about 46.2 µM), without a hit: top-dose activity change, negative = growth inhibition, actives largely listed as inhibitors; 420,000 compounds, 15% hits; also: potency is read from the fitted curve at half-maximal effect; nearly all actives have a fitted effect of over 55% in size
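Chicken DT40 Tdp1-/- cells complemented with human TDP1, screened without camptothecin (DMSO vehicle only), 400 cells/well. Compounds pin-transferred, cells incubated at 37 °C for at least 48 hr. Growth read as ATP-dependent luminescence (CellTiter-Glo, 30 min at RT).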
HT1080 IDH1KD tx: kills HT-1080 cells with IDH1 knockdown; 360,000 compounds, 2% hits; AID 686971; Potency, µM (highest dose often 46.1 µM), for inactives: top-dose activity, negative = toxicity, hits mostly cytotoxic; HT-1080 IDH1 knockdown viability, ATP luminescence, 48 h;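 also: potency is read from the fitted curve at half-maximal effect; 0% = DMSO wells and -100% = cell-free medium wells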
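In this qHTS, HT-1080 cells depleted of IDH1 are exposed for 48 h at 37 °C to compound titrations. Toxicity is scored from CellTiter-Glo luminescence, with DMSO as full viability and medium alone as none.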
An asterisk follows results filed as active; i = inactive; ? = inconclusive; · = not tested or not shown; ! = a repeat was not active; [ ] = dose if it differs, or a comment. Unless noted, calls follow the shape of the dose curve; as a rule, active = well fitted curve in the direction sought with a large enough effect; inconclusive = small, poorly fitted or top-dose-only effect, or another doubt; inactive = no such curve, though single readings can be large; an effect the other way counts as inactive or inconclusive. Unless noted, % is scaled to controls: 0 for no effect and ±100 for the full control effect.

SMILES	TDP1 cell CPT	HT1080NT lethal	IL1B secr inh	TDP1 cell noCPT	HT1080 IDH1KD tx
CCOc1cccc(CN2CCN(c3cccc(C(F)(F)F)c3)CC2)c1O	?	?	-30	?	?
CC(=O)NC1CCSC1=O (centres undefined)	8%[21.1 µM]	·	·	0%[21.1 µM]	·
CC/C(=C(\c1ccc(O)cc1)c1ccc(OCCN(C)C)cc1)c1ccccc1	?	16µM*	12	15µM*	18µM*
Cc1ccc(Cn2cccc(C(=O)Nc3cc([N+](=O)[O-])ccc3C)c2=O)cc1	-16%	·	·	?	·
Brc1ccc2c(c1)C(OC1CN3CCC1CC3)c1ccccc1CS2 (centres undefined)	13µM*	-29%	-80*	5.2µM*	?
Cc1ccc(C2=NCC(=O)N(CC(=O)N3CCCCC3)c3sc(C)c(C)c32)cc1	?	1%	-2	?	3%
CC1CC(Cl)CCC1C(=O)OC(C)(C)C (centres undefined)	11%	·	·	10%	·
CC(=O)N[C@@H]1CC[C@@]2(O)[C@H]3Cc4ccc(O)c5c4[C@@]2(CCN3CC2CC2)[C@@H]1O5	15%	-2%	-20	-7%	6%
COc1ccc(N2C(=O)CS(=O)C(c3ccccc3)C2=O)cc1 (centres undefined)	?	10%	20	21µM*	18%
CCOC(=O)C1(c2ccccc2)Oc2ccccc2C(c2ccc(OC)cc2)=C1C(=O)OC (centres undefined)	?	-8%	-8	?	-8%
COc1ccccc1N(CC(=O)NC1CCCC1)C(=O)c1cnn(C(C)C)c1	-15%	24%	-19	-8%	18%
Cc1ccc(S(=O)(=O)Nc2cc(C(=O)N3CCC4(CC3)OCCO4)ccc2N2CCCCC2)cc1	?	-10%	0	?	-4%
CC(C)OC(=O)c1c(N)n(CC2CCCO2)c2nc3ccccc3nc12 (centres undefined)	?	-4%	-17	?	-1%
C[S+](CC[C@H](N)C(=O)O)C[C@H]1O[C@@H](n2cnc3c(N)ncnc32)[C@H](O)[C@@H]1O (some centres undefined)	?	-6%	-1	?	-1%
Cc1cc(=O)[nH]c(CCl)n1	?	3%	96	?	-1%
O=C(OC1CCN(CCCl)CC1)C(c1ccccc1)c1ccccc1	16µM*	-25%	-71*	?	-22%
COc1cccc(-c2nc3cc4c(cc3cc2CN(C(=O)c2cccs2)C2CC2)CCC4)c1OC	?	·	·	16µM*	·
Cc1ccc(-n2c(C)cc(/C=N/NC(=O)c3ccc(CN4CCOCC4)cc3)c2C)cc1	?	-15%	-4	?	?
Cc1ccc(NC(=O)Nc2cc3c(cc2N2CCCCC2)n(C)c(=O)n3C)cc1Cl	16µM*	·	·	7.3µM*	·
COCCNC(=O)N1[C@H]2CC[C@@H]1C(C(=O)OC)=C(c1cccc(C#N)c1)C2	-2%	0%	11	-5%	4%
COC(=O)C1=C(c2cccc3c2S(=O)(=O)c2ccccc2-3)C[C@@H]2CC[C@H]1N2C(=O)N1CCOCC1	23µM*	8%	-8	?	9%
O=C(NC1CCCCC1)Oc1cc2oc(=O)sc2cc1Cl	-17%	-6%	23	15µM*	-10%
CC(C)CCOP(=O)(c1ccc(N(C)C)cc1)C(O)c1c(Cl)cccc1Cl (centres undefined)	?	-1%	-17	16µM*	-14%
O=C1CCO1	5%	·	·	4%	·
CN(C)C(=O)Oc1ccc(Br)c2ccccc12	?	-3%	-2	2%	-9%
SMILES	TDP1 cell CPT	HT1080NT lethal	IL1B secr inh	TDP1 cell noCPT	HT1080 IDH1KD tx
CN(Cc1cccc(-c2cccnc2)c1)C(=O)Oc1ccc([N+](=O)[O-])cc1	18µM*	?	-25	?	?
COc1ccc(S(=O)(=O)N2c3ccc(F)cc3CCC2C)cc1 (centres undefined)	0.92µM*	1.8µM*	53	0.58µM*	3.7µM*
CN(C)[C@@H]1C(=O)C(C(N)=O)=C(O)[C@@]2(O)C(=O)C3=C(O)c4c(O)cccc4[C@@](C)(O)[C@H]3[C@H](O)[C@@H]12	7.3µM*!	29%	4	5.8µM*!	1%
C1=C(c2c[nH]c3ccccc23)CCN(Cc2ccccc2)C1	9.2µM*	?	0	4.6µM*	?
CCCCCC1C(=O)O[C@H](C)[C@@H](NC(=O)c2cccc(NC=O)c2O)C(=O)OC(C)C1OC(=O)CC(C)C (some centres undefined)	0.046µM*	·	·	0.046µM*	·
C[N+](C)(C)CC#CCOC(=O)Nc1cccc(Cl)c1	?	9%	-4	?	2%
c1ccc2c(c1)[IH]c1ccccc1-2	0.052µM*	0.46µM*	-94*	0.052µM*	0.46µM*
COC(=O)C1=C(c2cccc(OC)c2OC)C[C@@H]2CC[C@H]1N2C(=O)NCc1ccco1	-2%	0%	19	-5%	-2%
COc1cc2c(cc1OC)C13CCN4CC5=CCOC(CC(=O)O)C(C5CC41)C3N2 (centres undefined)	-28%	-1%	3	-18%	-5%
C[N+]1(CC2COC(c3ccco3)O2)CCCCC1 (centres undefined)	1%	16%	-6	-3%	12%
COC(=O)C1=C(c2ccc(-c3ccccc3)c(F)c2)C[C@@H]2CC[C@H]1N2C(=O)NCc1cccc2ccccc12	23µM*	?	11	23µM*	-12%
C=CC[C@H](CC(=O)N(CCO)Cc1ccccc1)C(=O)NC[C@H](OC(=O)[C@@H](CC=C)CC(=O)OC(C)(C)C)c1ccccc1	21µM*	-27%	-71*	23µM*	0%
CC(C)Sc1nnc(OC(=O)N(C)C)n1-c1ccccc1	-6%	0%	-6	-4%	1%
CC(C)[C@@]1(NC(=O)[C@@H]2C[C@@H]3c4cccc5[nH]cc(c45)C[C@H]3N(C)C2)O[C@@]2(O)[C@@H]3CCCN3C(=O)[C@H](Cc3ccccc3)N2C1=O	27µM*!	31%	0	19µM*!	13%
CCN(CC)c1ccc(N=Cc2c(O)n(-c3ccccc3C)c(=O)[nH]c2=O)cc1	23µM*	?	-7	?	?
CCOC(=O)[C@]12Cc3cc(OC)ccc3[C@H]1N(C1CCCCC1)C(=O)c1cc(OC)ccc12	2.6µM*	23µM*	-114*	4.6µM*	18µM*
O=C1NCN(c2ccccc2)C12CCN(C(CCc1ccccc1)c1nnnn1C1CCCCC1)CC2 (centres undefined)	?	?	-56*	?	26µM*
O=C1NC(=O)C(=Cc2ccccc2OCCOc2ccc([N+](=O)[O-])cc2)C(=O)N1	?	?	?	?	18µM*
Cc1cc(N2CCN(C(=O)c3ccco3)CC2)n2nc(-c3cccc(Cl)c3)cc2n1	23µM*	?	-66*	?	?
O=C(CSc1ncnc2c1nnn2-c1ccc(F)cc1)NCC1CCCO1 (centres undefined)	15µM*	-15%	?	21µM*	-8%
Cc1cc(OCC(=O)NC2CCS(=O)(=O)C2)c2c3c(c(=O)oc2c1)CCC3 (centres undefined)	12%	2%	-6	-7%	-19%
CC(C)(C)n1nnnc1C(c1cccs1)N1CCC2(CC1)C(=O)NCN2c1ccccc1 (centres undefined)	-19%	6%	-17	?	0%
